Assay results reported in PubChem BioAssay AID1159580 (chemical genetic matrix, 2015).
Several values for one entry are separate records, joined by “and”; a condition that tells them apart may be missing. Equal values may be shown once. Out of some 5,500 compounds screened, about 2,000 (36%) were called active. About 18% were inconclusive and are not listed. Cut-off read from the data, not from the text of the source: active = normalized growth mostly below about 0.91 (no sharp cut-off); inconclusive = no clear call, values can overlap the other calls; inactive = mostly above about 0.92. The list shows a part of the results.

Assay: chemical genetic growth profiling, strain panel (AID 1159580);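 note: tested at 20 µM; growth read once vehicle control cultures reached saturation at 30 °C; 1 = growth at the plate median or of vehicle wells; lower values mean less growth of the strain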
Details: growth OD

Measured: normalized growth

Clc1ccc(C(c2ccccc2Cl)C(Cl)Cl)cc1 (stereo not given)
inactive: S. cerevisiae deletion strains, locus YJR066W, strain TOR1, active compounds read low 0.894 | S. cerevisiae deletion strains, locus YJR075W, strain HOC1, active compounds read low 1 | S. cerevisiae deletion strains, locus YKL009W, strain mrt4, active compounds read low 0.98 | S. cerevisiae deletion strains, locus YKL068W, active compounds read low 0.995 | S. cerevisiae deletion strains, locus YKL085W, strain MDH1 (second series), active compounds read low 0.989 | S. cerevisiae deletion strains, locus YKL085W, strain MDH1, active compounds read low 0.989 | S. cerevisiae deletion strains, locus YKL160W, strain elf1, active compounds read low 0.923 | S. cerevisiae deletion strains, locus YKL190W, strain CNB1, active compounds read low 1.03 | S. cerevisiae deletion strains, locus YKR001C, strain vps1, active compounds read low 0.968 | S. cerevisiae deletion strains, locus YKR026C, strain gcn3, active compounds read low 0.979 | S. cerevisiae deletion strains, locus YKR091W, strain srl3, active compounds read low 0.976 | S. cerevisiae deletion strains, locus YLL001W, strain dnm1, active compounds read low 0.91 | S. cerevisiae deletion strains, locus YLL026W, active compounds read low 0.962 | S. cerevisiae deletion strains, locus YLL041C, strain sdh2, active compounds read low 0.972 | S. cerevisiae deletion strains, locus YLR039C, strain RIC1, active compounds read low 0.978 | S. cerevisiae deletion strains, locus YLR058C, strain SHM2, active compounds read low 0.994 | S. cerevisiae deletion strains, locus YLR102C, strain apc9, active compounds read low 0.993 | S. cerevisiae deletion strains, locus YLR113W, strain HOG1, active compounds read low 0.93 | S. cerevisiae deletion strains, locus YLR221C, strain rsa3, active compounds read low 0.927 | S. cerevisiae deletion strains, locus YLR258W, strain gsy2, active compounds read low 0.984 | S. cerevisiae deletion strains, locus YLR262C, strain YPT6 (second series), active compounds read low 0.881 | S. cerevisiae deletion strains, locus YLR262C, strain YPT6, active compounds read low 0.955 | S. cerevisiae deletion strains, locus YLR268W, strain sec22, active compounds read low 0.988 | S. cerevisiae deletion strains, locus YLR320W, strain mms22, active compounds read low 0.929 | S. cerevisiae deletion strains, locus YLR330W, strain CHS5, active compounds read low 1 | S. cerevisiae deletion strains, locus YLR342W, strain FKS1 (second series), active compounds read low 1 | S. cerevisiae deletion strains, locus YLR342W, strain FKS1, active compounds read low 0.999 | S. cerevisiae deletion strains, locus YLR357W, strain rsc2, active compounds read low 1.04 | S. cerevisiae deletion strains, locus YLR370C, strain arc18, active compounds read low 0.968 | S. cerevisiae deletion strains, locus YLR371W, strain rom2, active compounds read low 0.985 | S. cerevisiae deletion strains, locus YLR384C, strain iki3, active compounds read low 0.97 | S. cerevisiae deletion strains, locus YLR418C, strain cdc73, active compounds read low 0.91 | S. cerevisiae deletion strains, locus YML016C, strain PPZ1, active compounds read low 0.992 | S. cerevisiae deletion strains, locus YML032C, strain rad52, active compounds read low 0.979 | S. cerevisiae deletion strains, locus YML120C, strain ndi1, active compounds read low 0.932 | S. cerevisiae deletion strains, locus YML124C, strain tub3, active compounds read low 0.988 | S. cerevisiae deletion strains, locus YMR058W, strain fet3, active compounds read low 0.952 | S. cerevisiae deletion strains, locus YMR078C, strain ctf18, active compounds read low 0.984 | S. cerevisiae deletion strains, locus YMR125W, strain sto1, active compounds read low 0.991 | S. cerevisiae deletion strains, locus YMR129W, active compounds read low 0.972 | S. cerevisiae deletion strains, locus YMR205C, strain PFK2, active compounds read low 0.918 | S. cerevisiae deletion strains, locus YMR223W, strain ubp8, active compounds read low 0.978 | S. cerevisiae deletion strains, locus YMR231W, strain pep5, active compounds read low 0.97 | S. cerevisiae deletion strains, locus YMR263W, strain SAP30, active compounds read low 0.975 | S. cerevisiae deletion strains, locus YMR307W, strain GAS1, active compounds read low 0.986 | S. cerevisiae deletion strains, locus YNL067W, strain RPL9B, active compounds read low 0.993 | S. cerevisiae deletion strains, locus YNL128W, strain TEP1, active compounds read low 1.01 and 1.02 | S. cerevisiae deletion strains, locus YNL153C, strain GIM3, active compounds read low 1.01 | S. cerevisiae deletion strains, locus YNL183C, strain NPR1, active compounds read low 0.914 | S. cerevisiae deletion strains, locus YNL197C, strain WHI3, active compounds read low 1.1 | S. cerevisiae deletion strains, locus YNL209W, strain ssb2, active compounds read low 0.983 | S. cerevisiae deletion strains, locus YNL224C, strain SQS1, active compounds read low 1 | S. cerevisiae deletion strains, locus YNL233W, strain BNI4, active compounds read low 1.01 | S. cerevisiae deletion strains, locus YNL248C, strain rpa49, active compounds read low 0.99 | S. cerevisiae deletion strains, locus YNL250W, strain rad50, active compounds read low 0.987 | S. cerevisiae deletion strains, locus YNL271C, strain bni1, active compounds read low 0.987 | S. cerevisiae deletion strains, locus YNL298W, strain CLA4, active compounds read low 0.978 | S. cerevisiae deletion strains, locus YNL307C, strain MCK1, active compounds read low 0.912 | S. cerevisiae deletion strains, locus YNL322C, strain KRE1 (second series), active compounds read low 0.976 | S. cerevisiae deletion strains, locus YNL322C, strain KRE1, active compounds read low 1 | S. cerevisiae deletion strains, locus YNR049C, strain mso1, active compounds read low 0.978 | S. cerevisiae deletion strains, locus YNR052C, strain pop2, active compounds read low 0.985 | S. cerevisiae deletion strains, locus YOL006C, strain TOP1, active compounds read low 0.918 | S. cerevisiae deletion strains, locus YOL012C, strain htz1 0.884 | S. cerevisiae deletion strains, locus YOL147C, strain pex11, active compounds read low 0.991 | S. cerevisiae deletion strains, locus YOR001W, strain rrp6, active compounds read low 0.931 | S. cerevisiae deletion strains, locus YOR061W, strain CKA2, active compounds read low 1 | S. cerevisiae deletion strains, locus YOR069W, strain VPS5, active compounds read low 1.01 | S. cerevisiae deletion strains, locus YOR070C, strain gyp1, active compounds read low 0.996 | S. cerevisiae deletion strains, locus YOR080W, strain dia2, active compounds read low 0.969 | S. cerevisiae deletion strains, locus YOR083W, strain WHI5, active compounds read low 0.921 | S. cerevisiae deletion strains, locus YOR106W, strain vam3, active compounds read low 0.888 | S. cerevisiae deletion strains, locus YOR136W, strain idh2, active compounds read low 0.976 | S. cerevisiae deletion strains, locus YOR144C, strain elg1, active compounds read low 0.991 | S. cerevisiae deletion strains, locus YOR184W, strain ser1, active compounds read low 0.963 | S. cerevisiae deletion strains, locus YOR231W, strain MKK1, active compounds read low 0.948 | S. cerevisiae deletion strains, locus YOR265W, strain rbl2, active compounds read low 0.97 | S. cerevisiae deletion strains, locus YOR270C, strain vph1, active compounds read low 0.789 | S. cerevisiae deletion strains, locus YOR290C, strain snf2, active compounds read low 0.983 | S. cerevisiae deletion strains, locus YOR316C, strain cot1, active compounds read low 0.984 | S. cerevisiae deletion strains, locus YPL051W, strain arl3, active compounds read low 0.956 | S. cerevisiae deletion strains, locus YPL055C, strain LGE1, active compounds read low 1.03 | S. cerevisiae deletion strains, locus YPL106C, strain sse1, active compounds read low 1 | S. cerevisiae deletion strains, locus YPL240C, strain hsp82, active compounds read low 0.983 | S. cerevisiae deletion strains, locus YPL241C, strain CIN2, active compounds read low 1.01 | S. cerevisiae deletion strains, locus YPL256C, strain CLN2, active compounds read low 0.908 | S. cerevisiae deletion strains, locus YPR119W, strain clb2, active compounds read low 0.991 | S. cerevisiae deletion strains, locus YPR141C, strain kar3, active compounds read low 0.995 | S. cerevisiae deletion strains, locus YPR163C, strain tif3, active compounds read low 0.992 | S. cerevisiae deletion strains, locus YPR167C, strain met16, active compounds read low 0.989 | S. cerevisiae deletion strains, strain wtn01, active compounds read low 0.977 | S. cerevisiae strains, strain wild type, active compounds read low 1.01
active: S. cerevisiae deletion strains, locus YLR027C, strain aat2, active compounds read low 0.889 | S. cerevisiae deletion strains, locus YNL071W, strain lat1, active compounds read low 0.907 | S. cerevisiae deletion strains, locus YPL078C, strain atp4, active compounds read low 0.889
